Experimental findings from PubChem BioAssay (NCI) are described below.

Assay [1] in a line: NCI Yeast Anticancer Drug Screen. Data for the rad50 strain (AID 155).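 Also: 0% = growth of vehicle-only cultures of the same strain.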 Conditions: S. cerevisiae rad50 strain growth inhibition; at 50.0 µM; active compounds read high. Put shortly:
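Vehicle-treated cultures provide the reference for the growth inhibition reported for compound-exposed, repair-deficient yeast.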

The nature of assay [2]: NCI Yeast Anticancer Drug Screen. Data for the mec2-1 strain (AID 157). To be noted: S. cerevisiae mec2-1 strain, at 50.0 µM, active compounds read high. The gist of the method: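 Mutant yeast (mec2-1) grown with compound; growth inhibition relative to vehicle control reported.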
The nature of assay [3]: NCI Yeast Anticancer Drug Screen. Data for the sgs1 mgt1 strain (AID 161).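 Also: 0% = growth of cultures given vehicle only.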 To be noted: S. cerevisiae sgs1 mgt1 strain, at 50.0 µM, active compounds read high. The gist of the method:
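This yeast growth screen uses a strain with defined DNA-repair lesions; compound-treated growth is compared with vehicle-treated growth.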

Assay [4] can be described thus: NCI Yeast Anticancer Drug Screen. Data for the cln2 rad14 strain (AID 165).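 Also: 0% = growth equal to vehicle treated cultures.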 To be noted: S. cerevisiae cln2 rad14 strain, at 50.0 µM, active compounds read high. Put shortly: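 Readout is yeast growth inhibition versus vehicle-treated controls, using a strain with cln2 and rad14 alterations exposed to compound.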
Assay [5] in a line: NCI Yeast Anticancer Drug Screen. Data for the bub3 strain (AID 167). To be noted: S. cerevisiae bub3 mutant strain, at 50.0 µM, active compounds read high. Put shortly: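 Mutant yeast screening strain plus compound; vehicle-treated cultures serve as the 0% inhibition reference.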
Assay [6] can be described thus: NCI Yeast Anticancer Drug Screen. Data for the mlh1 rad18 strain (AID 175). To be noted: S. cerevisiae mlh1 rad18 strain growth inhibition; at 50.0 µM; active compounds read high. Put shortly:
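Genetically defined yeast (DNA repair-deficient) exposed to compounds; growth inhibition determined relative to vehicle.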

The panel holds about 79,000 compounds, 15% with a hit somewhere; the sample as a whole holds those more often. Values without a mark were called inactive. Active and inactive are the calls of the source. Rule as the data show it: active = growth inhibition above about 70%; inactive = the rest.

For the compound `COC(=O)C1(CC(C)=O)NC(=S)NC(=O)C1C#N` (configuration not stated), the growth inhibition in assay [1] is -21.4%; in assay [2], -26.9%; in assay [3] it was -36.3%; in assay [4] it was -38.2%; in assay [5], -30.1%; in assay [6], -15.3%.

`Cc1ccc(NCN2C(=O)c3ccccc3C2=O)c(C)n1`: the growth inhibition in assay [1] is 4.7%; in assay [2], -28.4%; in assay [3], 8.05%; in assay [4] it was 11.3%; in assay [5] it was 7%; in assay [6], -0.65%.

For the compound `O=C(CC(CC(=O)c1ccccc1)c1ccccn1)c1ccccc1`, the growth inhibition is -16.6% in assay [1]; -20.2% in assay [2]; -28.1% in assay [3]; -33% in assay [4]; 4.65% in assay [5]; -42.1% in assay [6].

As to `CC(C)N(CCCC#N)C(C)C`, the growth inhibition in assay [1] was 9.9%; in assay [2], -11.6%; in assay [3], -5.25%; in assay [4] it was 10.4%; in assay [5], -17.2%; in assay [6], 8.05%.

Regarding `CCOC(=O)CO`, the growth inhibition in assay [1] is 26%; in assay [2], 6.85%; in assay [3] it was -13.4%; in assay [4], 0.3%; in assay [5], 17.2%; in assay [6], 18.9%.

As to `O=C(O)Cc1ccc(Cl)cc1`, the growth inhibition in assay [1] is 22.2%; in assay [2] it was -15.3%; in assay [3], 29%; in assay [4], 3.65%; in assay [5] it was -25.2%; in assay [6] it was 0%.

As for `CC(=O)OCC1OC(n2cnc3c(=S)nc(N)[nH]c32)C(OC(C)=O)C1OC(C)=O` (configuration not stated), the growth inhibition in assay [1] is 73% (active); in assay [2], 42%; in assay [3], 48.5%; in assay [4] it was -12.4%; in assay [5] it was 11.1%; in assay [6], 24.6%.

For `C/C(=N\N=C(/C)c1cccc([N+](=O)[O-])c1)c1cccc([N+](=O)[O-])c1`, the growth inhibition is -5.75% in assay [1]; -21% in assay [2]; 17.5% in assay [3]; -10.3% in assay [4]; 16.4% in assay [5]; -7.7% in assay [6].

`CCOC(=O)/C(C)=C\c1ccc(OC)c(OC)c1`: the growth inhibition in assay [1] is -2.15%; in assay [2] it was -11.2%; in assay [3] it was 25.9%; in assay [4], -34%; in assay [5], 18.4%; in assay [6], 18.9%.

With `C=C(c1ccc(N(C)C)cc1)c1ccc(N(C)C)cc1`, the growth inhibition in assay [1] was -0.95%; in assay [2] it was -2.55%; in assay [3], -3.05%; in assay [4], -40.4%; in assay [5], 9.5%; in assay [6] it was -5.3%.

For `Cc1cc(C(=O)c2ccccc2)cc(C)c1O`, the growth inhibition in assay [1] was 12.2%; in assay [2] it was -3.35%; in assay [3], 12.8%; in assay [4], 5.2%; in assay [5], -0.4%; in assay [6], 30.4%.

Turning to `O=S(Cc1ccccc1)/C(=C/NC(=S)Nc1ccccc1)c1ccccc1` (configuration not stated), the growth inhibition in assay [1] is -26.7%; in assay [2], -25.1%; in assay [3], -40.1%; in assay [4], -0.95%; in assay [5] it was -16.9%; in assay [6], -7.15%.

With `CCCCCCCCCCC(=O)CCCCCCCCCC`, the growth inhibition in assay [1] was 7.15%; in assay [2], -12.2%; in assay [3], 8.1%; in assay [4], 16.8%; in assay [5], 7.6%; in assay [6], 7.05%.

Turning to `COc1ccc(C(=O)C(=O)c2ccccc2)cc1`, the growth inhibition was 26.6% in assay [1]; 34.1% in assay [2]; 31.9% in assay [3]; 1.85% in assay [4]; 11.1% in assay [5]; 33.5% in assay [6].

In the case of `O=C1CSc2ccccc2N1`, the growth inhibition in assay [1] was -35%; in assay [2], -8.45%; in assay [3], 32%; in assay [4] it was -12.7%; in assay [5], 1.3%; in assay [6] it was 11.2%.

For the compound `Nc1cc(N)ncn1`, the growth inhibition in assay [1] is -1.3%; in assay [2], -18.9%; in assay [3], 3.6%; in assay [4], 22.5%; in assay [5], -10.1%; in assay [6], 26.7%.

On to `Cc1ccc(N2C(=O)c3cccc4c(N)c(S(=O)(=O)O)cc(c34)C2=O)cc1`, for which the growth inhibition in assay [1] was -33.5%; in assay [2] it was -18.2%; in assay [3], -24.7%; in assay [4], -6.8%; in assay [5], -13.7%; in assay [6], -28.4%.

As to `CC(CCC#N)(CCC#N)C(=O)c1ccccc1`, the growth inhibition in assay [1] is 28.6%; in assay [2] it was 25.7%; in assay [3] it was 25.1%; in assay [4], -38.3%; in assay [5] it was -4.75%; in assay [6], 7.65%.

Consider `O=S(=O)(O)c1cccc2cccnc12`, for which the growth inhibition was 4.3% in assay [1]; 1.95% in assay [2]; 7% in assay [3]; -14.6% in assay [4]; 10.4% in assay [5]; -0.5% in assay [6].

Turning to `COC1(OC)C2(Cl)C(Cl)=C(Cl)C1(Cl)C1COCC12` (configuration not stated), the growth inhibition in assay [1] is -48%; in assay [2], 17.5%; in assay [3], -40.2%; in assay [4], 12.8%; in assay [5] it was 22.2%; in assay [6], -8.6%.

For `Cc1ccc(NC(=S)N2CCOCC2)cc1C`, the growth inhibition in assay [1] was 0.55%; in assay [2], -17.4%; in assay [3], 29.6%; in assay [4], 8.35%; in assay [5], 4.2%; in assay [6] it was -1.55%.

Regarding `O=[N+]([O-])c1ccc2[nH]c(=S)n(/C=C(/c3ccc(Cl)cc3Cl)S(=O)(=O)Cc3ccc(Cl)cc3Cl)c2c1`, the growth inhibition in assay [1] is -5.05%; in assay [2], -13.8%; in assay [3], 16.1%; in assay [4], 23.9%; in assay [5], -3%; in assay [6] it was -13.1%.
